# Key:
# [1] = test system: RIPK1
# [2] = test system: ROCK2
# [3] = test system: RPS6KA4(Kin.Dom.1-N-terminal)
# [4] = test system: T1, RSK1(Kin.Dom.2-C-terminal)
# T1 construct: gene RPS6KA1
# [5] = test system: T2, RSK2(Kin.Dom.2-C-terminal)
# T2 construct: gene RPS6KA3
# [6] = test system: T3, RSK4(Kin.Dom.1-N-terminal)
# T3 construct: gene RPS6KA6
# [7] = test system: SRPK1
# 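Also: kd values determined as follow-up on hits from a single-replicate KINOMEscan panel screen.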
compound,measurement,setting,value
Nc1ncnc2occ(-c3ccc4c(c3)CCN4C(=O)Cc3cc(F)ccc3F)c12 [GSK2645446],Kd,[1],0.41 µM
c1ccc(-c2ccnc3[nH]ccc23)cc1 [SB-693578],Kd,[2],0.53 µM
Cc1nccc(-c2c(-c3ccc(F)cc3)ncn2CCCN2CCOCC2)n1.Cl [SB-282975],Kd,[3],> 10 µM
O=C1NC(=O)C(c2ccc(Cl)cc2)=C1Nc1cccc(Cl)c1 [SB-317651],Kd,[3],> 10 µM
NS(=O)(=O)c1cccc(N/C=C2\C(=O)Nc3ccc(S(=O)(=O)Cc4c(Cl)cccc4Cl)cc32)c1 [GSK398099],Kd,[4],> 10 µM
Cn1cnc2c(N)ncnc21 [SKF-97623],Kd,[4],> 10 µM
COc1ccc(Nc2nccc(N3CCC(NC(=O)C(C)c4ccc(Cl)cc4)CC3)n2)cc1 (stereo not drawn) [GSK1379812],Kd,[5],> 10 µM
O=C(Nc1n[nH]c2nc(-c3cccs3)c(Br)cc12)C1CC1 [SB-735297],Kd,[6],3.8 µM
Cn1cncc1C(=O)NC1CCN(c2ccnc(Nc3ccc(F)cc3)n2)C1 (stereo not drawn) [GSK1379717],Kd,[7],> 10 µM

# Source: paper PMC5540273 (PLoS ONE, 2017)
